# Measurements reported in PubChem BioAssay (NCATS).
# Records with an inconclusive call do not appear. Entries that show only a call come without a potency. Unmarked numbers belong to inactive results. The source made the active and inactive calls. Calls come from the whole dose curve; as a rule, active = well fitted curve in the direction sought with a large enough effect; inconclusive = small, poorly fitted or top-dose-only effect, or another doubt; inactive = no such curve, though single readings can be large; an effect the other way counts as inactive or inconclusive.
# Columns and labels:
# [1] = Quantitative High-Throughput drug screen in 47 multiple myeloma cell lines against the NCATS MIPE library collection: NCIH929_DSMZ cell viability assay (AID 1918978); details: NCI-H929 myeloma viability, CellTiter-Glo ATP, 48 h; series mostly up to 45.8 µM; note: nearly all actives have a fitted effect of over 35% in size; note: potency is the fitted concentration of half-maximal effect
# Summary of the method: (§1)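 qHTS format: cells plated (500/well), pin-dosed with MIPE 4.0 compounds, kept 48 h at 37 °C. Readout was CellTiter-Glo luminescence, median RLU.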
# [2] = Quantitative High-Throughput drug screen in 47 multiple myeloma cell lines against the NCATS MIPE library collection: LP1_DSMZ cell viability assay (AID 1918982); details: LP1 myeloma viability, CellTiter-Glo ATP luminescence, 48 h; series mostly up to 45.8 µM; note: nearly all actives have a fitted effect of over 35% in size
# Summary of the method: as §1
# [3] = Quantitative High-Throughput drug screen in 47 multiple myeloma cell lines against the NCATS MIPE library collection: L363_DSMZ cell viability assay (AID 1918984); details: L363 myeloma viability, CellTiter-Glo ATP luminescence, 48 h; series mostly up to 45.8 µM; note: nearly all actives have a fitted effect of over 40% in size; note: potency is the fitted concentration of half-maximal effect
# Summary of the method: as §1
# [4] = Quantitative High-Throughput drug screen in 47 multiple myeloma cell lines against the NCATS MIPE library collection: KMS34_JCRB cell viability assay (AID 1918985); details: KMS34 myeloma viability, CellTiter-Glo ATP luminescence, 48 h; series mostly up to 45.8 µM; note: nearly all actives have a fitted effect of over 40% in size; note: potency is the fitted concentration of half-maximal effect
# Summary of the method: as §1
# [5] = Quantitative High-Throughput drug screen in 47 multiple myeloma cell lines against the NCATS MIPE library collection: OPM1_PLB cell viability assay (AID 1918989); details: CellTiter-Glo, 48 h; series mostly up to 45.8 µM; note: nearly all actives have a fitted effect of over 40% in size; note: potency is the fitted concentration of half-maximal effect
# Summary of the method: as §1
# [6] = Quantitative High-Throughput drug screen in 47 multiple myeloma cell lines against the NCATS MIPE library collection: XG6_PLB cell viability assay (AID 1919865); details: XG6 myeloma viability, CellTiter-Glo ATP luminescence, 48 h; series mostly up to 45.8 µM; note: nearly all actives have a fitted effect of over 40% in size; note: potency is the fitted concentration of half-maximal effect
# Summary of the method: as §1
# [7] = Quantitative High-Throughput drug screen in 47 multiple myeloma cell lines against the NCATS MIPE library collection: PE2_PLB cell viability assay (AID 1919869); details: PE2_PLB myeloma cells viability, ATP luminescence, 48 h; series mostly up to 45.8 µM; note: nearly all actives have a fitted effect of over 35% in size; note: potency is the fitted concentration of half-maximal effect
# Summary of the method: as §1
# [8] = Quantitative High-Throughput drug screen in 47 multiple myeloma cell lines against the NCATS MIPE library collection: PCM6_Riken cell viability assay (AID 1919870); details: CellTiter-Glo ATP, 48 h; series mostly up to 45.8 µM; note: nearly all actives have a fitted effect of over 30% in size; note: potency is the fitted concentration of half-maximal effect
# Summary of the method: as §1
# [9] = Quantitative High-Throughput drug screen in 47 multiple myeloma cell lines against the NCATS MIPE library collection: RPMI8226_ATCC cell viability assay (AID 1919871); details: RPMI8226 myeloma viability, CellTiter-Glo ATP luminescence, 48 h; series mostly up to 45.8 µM; note: nearly all actives have a fitted effect of over 30% in size; note: potency is the fitted concentration of half-maximal effect
# Summary of the method: as §1
# [10] = Quantitative High-Throughput drug screen in 47 multiple myeloma cell lines against the NCATS MIPE library collection: OPM2_DSMZ cell viability assay (AID 1919872); details: OPM2 myeloma viability, CellTiter-Glo ATP luminescence, 48 h; series mostly up to 45.8 µM; note: nearly all actives have a fitted effect of over 30% in size
# Summary of the method: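 qHTS of the MIPE 4.0 collection: 500 myeloma cells/well, 48 h drug exposure at 37C in 5% CO2, then CellTiter-Glo for 5 min at room temperature before luminescence reading.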
# [11] = Quantitative High-Throughput drug screen in 47 multiple myeloma cell lines against the NCATS MIPE library collection: KMS11_JCRBsus cell viability assay (AID 1919873); details: KMS11 myeloma viability, CellTiter-Glo ATP luminescence, 48 h; series mostly up to 45.8 µM; note: nearly all actives have a fitted effect of over 50% in size; note: potency is the fitted concentration of half-maximal effect
# Summary of the method: as §1
# [12] = Quantitative High-Throughput drug screen in 47 multiple myeloma cell lines against the NCATS MIPE library collection: MM1R_ATCC cell viability assay (AID 1918981); details: MM1R multiple myeloma cells, CellTiter-Glo viability, 48 h; series mostly up to 45.8 µM; note: nearly all actives have a fitted effect of over 35% in size; note: potency is the fitted concentration of half-maximal effect
# Summary of the method: as §1
# [13] = Quantitative High-Throughput drug screen in 47 multiple myeloma cell lines against the NCATS MIPE library collection: KMS28PE_JCRB cell viability assay (AID 1918983); details: KMS28PE multiple myeloma viability, CellTiter-Glo ATP, 48 h; series mostly up to 45.8 µM; note: nearly all actives have a fitted effect of over 35% in size; note: potency is the fitted concentration of half-maximal effect
# Summary of the method: as §1
# [14] = Quantitative High-Throughput drug screen in 47 multiple myeloma cell lines against the NCATS MIPE library collection: OCIMY5_PLB cell viability assay (AID 1918988); details: OCI-MY5 myeloma viability, ATP luminescence, 48 h; series mostly up to 45.8 µM; note: nearly all actives have a fitted effect of over 65% in size; note: potency is the fitted concentration of half-maximal effect
# Summary of the method: as §1
# [15] = Quantitative High-Throughput drug screen in 47 multiple myeloma cell lines against the NCATS MIPE library collection: VP6_DJ cell viability assay (AID 1919867); details: ATP luminescence, 48 h; series mostly up to 45.8 µM; note: nearly all actives have a fitted effect of over 40% in size; note: potency is the fitted concentration of half-maximal effect
# Summary of the method: as §1
# [16] = Quantitative High-Throughput drug screen in 47 multiple myeloma cell lines against the NCATS MIPE library collection: UTMC2_PLB cell viability assay (AID 1919868); details: CellTiter-Glo ATP luminescence, 48 h; series mostly up to 45.8 µM; note: nearly all actives have a fitted effect of over 55% in size; note: potency is the fitted concentration of half-maximal effect
# Summary of the method: as §1
# [17] = Quantitative High-Throughput drug screen in 47 multiple myeloma cell lines against the NCATS MIPE library collection: SKMM1_PLB cell viability assay (AID 1919863); details: SKMM1 myeloma viability, CellTiter-Glo ATP, 48 h; viability: stronger effect = lower value; note: nearly all actives have a fitted effect of over 35% in size; note: potency is the fitted concentration of half-maximal effect
# Summary of the method: as §1
# [18] = Quantitative High-Throughput drug screen in 47 multiple myeloma cell lines against the NCATS MIPE library collection: U266_ATCC cell viability assay (AID 1919864); details: U266 myeloma viability, CellTiter-Glo ATP luminescence, 48 h; series mostly up to 45.8 µM; note: nearly all actives have a fitted effect of over 35% in size; note: potency is the fitted concentration of half-maximal effect
# Summary of the method: as §1
# [19] = Quantitative High-Throughput drug screen in 47 multiple myeloma cell lines against the NCATS MIPE library collection: MM1S_ATCC cell viability assay (AID 1918980); details: MM1S myeloma viability, CellTiter-Glo ATP luminescence, 48 h; series mostly up to 45.8 µM; note: nearly all actives have a fitted effect of over 45% in size; note: potency is the fitted concentration of half-maximal effect
# Summary of the method: as §1
# [20] = Quantitative High-Throughput drug screen in 47 multiple myeloma cell lines against the NCATS MIPE library collection: OCIMY7_PLB cell viability assay (AID 1918987); details: OCI-MY7 myeloma viability, CellTiter-Glo ATP, 48 h; series mostly up to 45.8 µM; note: nearly all actives have a fitted effect of over 65% in size; note: potency is the fitted concentration of half-maximal effect
# Summary of the method: as §1
structure (smiles),measurement,setting,value
C[C@]12CC[C@@H]3c4ccc(OC(=O)N(CCCl)CCCl)cc4CC[C@H]3[C@@H]1CC[C@@H]2OP(=O)(O)O,Potency,[1],inactive
same,outcome,[2],inactive
same,Potency,[3],inactive
same,Potency,[4],inactive
same,Potency,[5],inactive
same,Potency,[6],inactive
same,Potency,[7],inactive
same,Potency,[8],inactive
same,Potency,[9],inactive
same,outcome,[10],inactive
same,Potency,[11],inactive
COc1cc(OC)c(OC)cc1C=O,Potency,[1],inactive
same,Potency,[12],inactive
same,outcome,[2],inactive
same,Potency,[13],inactive
same,Potency,[3],inactive
same,Potency,[4],inactive
same,Potency,[14],inactive
same,Potency,[5],inactive
same,Potency,[15],inactive
same,Potency,[16],inactive
same,Potency,[7],inactive
same,Potency,[8],inactive
same,outcome,[10],inactive
same,Potency,[11],inactive
CN1C(=O)COc2c(C(=O)NC3CN4CCC3CC4)cc(Cl)cc21 (centres undefined),Potency,[1],inactive
same,Potency,[12],inactive
same,outcome,[2],inactive
same,Potency,[13],inactive
same,Potency,[5],inactive
same,viability,[17],152%
same,Potency,[18],inactive
same,Potency,[6],inactive
same,Potency,[15],inactive
same,Potency,[8],inactive
same,Potency,[9],inactive
same,outcome,[10],inactive
C[C@]12CC[C@H]3[C@@H](CC[C@@]45O[C@H]4C(O)=C(C#N)C[C@]35C)[C@H]1CC[C@H]2O,Potency,[1],inactive
same,Potency,[19],1.48 µM (active)
same,outcome,[2],inactive
same,Potency,[13],inactive
same,Potency,[3],inactive
same,Potency,[4],16.6 µM (active)
same,Potency,[20],5.26 µM (active)
same,Potency,[5],inactive
same,Potency,[6],inactive
same,Potency,[16],inactive
same,Potency,[7],inactive
same,Potency,[8],inactive
same,Potency,[9],inactive
same,outcome,[10],inactive
same,Potency,[11],inactive
CC(NC(C)(C)C)C(=O)c1cccc(Cl)c1 (centres undefined),Potency,[1],inactive
same,Potency,[13],inactive
same,Potency,[4],inactive
same,Potency,[14],13.2 µM (active)
same,viability,[17],112%
same,Potency,[6],inactive
same,Potency,[7],inactive
same,Potency,[8],inactive
same,Potency,[9],20.9 µM (active)
same,outcome,[10],inactive
CC(C)c1cccc(C(C)C)c1O,Potency,[1],inactive
same,Potency,[19],8.33 µM (active)
same,Potency,[12],inactive
same,outcome,[2],inactive
same,Potency,[13],inactive
same,Potency,[4],inactive
same,Potency,[5],inactive
same,viability,[17],119%
same,Potency,[18],inactive
same,Potency,[6],inactive
same,Potency,[15],inactive
same,Potency,[16],inactive
same,Potency,[7],inactive
same,Potency,[8],inactive
same,Potency,[9],inactive
same,outcome,[10],inactive
same,Potency,[11],inactive
O=C(O)CCCc1ccc(N(CCCl)CCCl)cc1,Potency,[12],23.5 µM (active)
same,Potency,[20],4.69 µM (active)
same,Potency,[14],inactive
same,Potency,[18],inactive
same,Potency,[6],11.8 µM (active)
same,Potency,[16],18.7 µM (active)
same,Potency,[7],inactive
same,Potency,[8],16.6 µM (active)
same,outcome,[10],inactive
same,Potency,[11],inactive
CCC1(c2ccc(N)cc2)CCC(=O)NC1=O (centres undefined),Potency,[1],inactive
same,Potency,[19],inactive
same,Potency,[12],inactive
same,outcome,[2],inactive
same,Potency,[13],inactive
same,Potency,[4],inactive
same,Potency,[14],inactive
same,Potency,[5],inactive
same,Potency,[18],1.32 µM (active)
same,Potency,[6],inactive
same,Potency,[16],inactive
same,Potency,[7],inactive
same,Potency,[9],inactive
same,outcome,[10],inactive
C[C@](O)(CS(=O)(=O)c1ccc(F)cc1)C(=O)Nc1ccc(C#N)c(C(F)(F)F)c1,Potency,[1],0.296 µM (active)
same,Potency,[19],0.372 µM (active)
same,Potency,[12],2.35 µM (active)
same,Potency,[13],26.4 µM (active)
same,Potency,[20],0.469 µM (active)
same,Potency,[14],0.372 µM (active)
same,Potency,[5],1.87 µM (active)
same,Potency,[18],0.935 µM (active)
same,Potency,[6],0.148 µM (active)
same,Potency,[15],0.662 µM (active)
same,Potency,[7],0.662 µM (active)
same,Potency,[8],0.662 µM (active)
same,Potency,[9],inactive
same,Potency,[11],inactive
C[C@]12CCC(=O)C=C1CC[C@@H]1[C@H]3CC[C@](C)(O)[C@@]3(C)CC[C@@H]12,Potency,[1],inactive
same,Potency,[19],38.2 µM (active)
same,Potency,[13],inactive
same,Potency,[20],30.3 µM (active)
same,Potency,[14],48.1 µM (active)
same,Potency,[5],inactive
same,Potency,[17],30.3 µM (active)
same,Potency,[18],38.2 µM (active)
same,Potency,[16],inactive
same,Potency,[9],38.2 µM (active)
same,Potency,[11],42.9 µM (active)
O=P1(N(CCCl)CCCl)NCCCO1 (centres undefined),Potency,[1],8.33 µM (active)
same,Potency,[19],inactive
same,outcome,[2],inactive
same,Potency,[3],10.5 µM (active)
same,Potency,[5],13.2 µM (active)
same,Potency,[6],inactive
same,Potency,[15],inactive
same,outcome,[10],inactive
CN1C(=O)CCS(=O)(=O)C1c1ccc(Cl)cc1 (centres undefined),Potency,[1],20.9 µM (active)
same,Potency,[19],18.7 µM (active)
same,Potency,[12],inactive
same,outcome,[2],inactive
same,Potency,[13],inactive
same,Potency,[3],inactive
same,Potency,[4],inactive
same,Potency,[20],inactive
same,Potency,[14],inactive
same,Potency,[5],inactive
same,viability,[17],109%
same,Potency,[18],inactive
same,Potency,[6],18.7 µM (active)
same,Potency,[15],inactive
same,Potency,[7],inactive
same,Potency,[8],inactive
same,outcome,[10],inactive
CC(C)C[C@H](CN)CC(=O)O,Potency,[1],inactive
same,Potency,[12],inactive
same,outcome,[2],inactive
same,Potency,[13],inactive
same,Potency,[4],inactive
same,Potency,[5],inactive
same,Potency,[6],inactive
same,Potency,[7],inactive
same,Potency,[9],inactive
same,outcome,[10],inactive
same,Potency,[11],inactive
